Results on 20 molecules are retold here after PubChem BioAssay (EPA / NIEHS).

Several values for one entry are separate records, joined by “and”; a condition that tells them apart may be missing. Equal entries are not always repeated. Results filed as inconclusive are left out. Some compounds were tested as several samples or in several runs, with calls that do not always agree. Activity calls are given as the source filed them. The calls were made as follows: active = hit-call score of the fitted dose curve at least 0.9, where 1 is the maximum; inconclusive = response in the unintended direction; inactive = score below 0.9.

In test [1] the target is Estrogen receptor (Homo sapiens) + Estrogen receptor beta (Homo sapiens) (UniProt P03372+Q92731). The experiment in a line: OT_ER_ERaERb_1440: Odyssey Thera (OT) 24-hour HEK293T Protein-Complementation Assay for Estrogen Receptor-alpha/-beta Homodimer (AID 2283356).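 Also: heteromer of ER alpha and ER beta binding domains; hits raise reporter fluorescence and both agonists and antagonists give an increase.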 The procedure, abridged: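 HEK293T stably expressing a PCA of ER alpha LBD (aa 310-547) and ER beta LBD (aa 263-489). After 24 h compound exposure, mean fluorescence intensity in nucleus (agonists) or nucleus and cytoplasm (antagonists) measured by laser scanning cytometry versus vehicle.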

Test [2] has as its target Estrogen receptor beta (Homo sapiens) (UniProt Q92731). The experiment in a line: OT_ER_ERbERb_0480: Odyssey Thera (OT) 8-hour HEK293T Protein-Complementation Assay for Estrogen Receptor-beta/-beta Homodimer (AID 2283357).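 Also: active means signal gain over DMSO baseline.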 The procedure, abridged:
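Readout: increase in mean fluorescence intensity (nucleus for agonists; nucleus plus cytoplasm for antagonists) relative to DMSO, from a reporter-fragment complementation of human ER-beta LBD homodimer in HEK293T cells dosed 8 hours.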

Test [3] shares this target. The experiment in a line: OT_ER_ERbERb_1440: Odyssey Thera (OT) 24-hour HEK293T Protein-Complementation Assay for Estrogen Receptor-beta/-beta Homodimer (AID 2283380).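 Also: scored as signal increase over DMSO baseline for both agonists and antagonists.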 The procedure, abridged: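 HEK293T cells stably expressing human ER-beta LBD (aa 310-547) PCA homodimer pair, dosed 24 h; formaldehyde-fixed, Draq5-stained. Readout: increase in nuclear (agonist) or nuclear plus cytoplasmic (antagonist) fluorescence intensity versus DMSO, gain-of-signal fitting.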

Test [4] deals with human Thyroid Receptor Alpha (TRa), THRA (gene 7067) (UniProt P10827). Kind of test: NVS_NR_hTRa_Antagonist: NovaScreen (NVS) Nuclear Receptor Binding Assay for human Thyroid Receptor Alpha Antagonism (TRa) (AID 2283362).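 Also: activity is loss of signal relative to DMSO baseline.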 The procedure, abridged:
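Cell-free AlphaLISA chemiluminescent binding read 1 h after dosing, antagonist mode; signal loss versus DMSO baseline. Primary screen in duplicate at 25 uM, then concentration series for actives.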

The target of test [5] is Nuclear receptor subfamily 1 group I member 2 (Homo sapiens) (UniProt O75469). The experiment in a line: NVS_NR_hPXR: NovaScreen (NVS) Nuclear Receptor Binding Assay for human Pregnane X Receptor (PXR) (AID 2283365).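 Also: a drop in FRET signal versus DMSO baseline means the compound binds.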 The procedure, abridged:
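Cell-free TR-FRET binding assay with extracted human PXR protein, read 2 h after dosing. Primary screen run in duplicate at 25 uM, actives followed in concentration series; loss of signal fitted against DMSO baseline.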

Test [6] has as its target Peroxisome proliferator-activated receptor gamma (Homo sapiens) (UniProt P37231). The experiment in a line: NVS_NR_hPPARg: NovaScreen (NVS) Nuclear Receptor Binding Assay for human Peroxisome Proliferator-activated Receptor gamma (PPARg) (AID 2283370). The procedure, abridged:
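Cell-free fluorescence polarization binding to human PPARg protein, read 2 h after dosing. Primary screen in duplicate at 25 uM, actives followed in concentration series; loss of signal relative to DMSO scored.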

Test [7] concerns the target mouse Estrogen Receptor alpha (Era), Esr1 (gene 13982) (UniProt P19785). Kind of test: NVS_NR_mERa: NovaScreen (NVS) Nuclear Receptor Binding Assay for mouse Estrogen Receptor alpha (Era) (AID 2283378).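 Also: hit means loss of bound radioligand signal relative to DMSO.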 The procedure, abridged:
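Cell-free radioligand competitive displacement binding, read by filter-based scintillation counting 18 h after dosing. Primary screen run in duplicate at 25 uM, actives retested in concentration series; loss of signal versus DMSO.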

For test [8], the target named is Agonist Androgen Response Element (ARE), AR (gene 367) (UniProt P10275). Kind of test: OT_AR_ARELUC_AG_1440: Odyssey Thera (OT) 24-hour CHO-K1 Luciferase Assay for Agonist Androgen Response Element (ARE) (AID 2283379). The procedure, abridged: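 Seed CHO-K1 cells; dose compounds for 24 h; add D-luciferin plus ATP in PBS; read luminescence. Signal increase relative to vehicle defines agonist activity, with at least 3 replicate wells per sample.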

In the next test the target is PGR (gene 5241) (UniProt P06401). The experiment in a line: NVS_NR_hPR: NovaScreen (NVS) Nuclear Receptor Binding Assay for human Progestron Receptor (PR) (AID 2283360).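 Also: active means loss of bound radioligand signal versus DMSO baseline.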 The procedure, abridged: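 Competitive displacement of a labelled radioligand from T47D-derived receptor protein is measured in a cell-free format. Initial testing uses 25 uM in duplicate, with positive and negative controls on every plate.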

Test [9] deals with rat Androgen Receptor (AR), Ar (gene 24208) (UniProt P15207). Kind of test: NVS_NR_rAR: NovaScreen (NVS) Nuclear Receptor Binding Assay for rat Androgen Receptor (AR) (AID 2283366). The procedure, abridged:
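Cell-free radioligand binding on extracts of prostate from testosterone-pretreated rats, read by filter-based scintillation counting 18 h after dosing. Loss of bound signal fitted positively versus DMSO; primary screen in duplicate at 25 uM, actives followed up in concentration series.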

Test [10] relates to guinea pig Dopamine Transporter (DAT), gene 100714898. Kind of test: NVS_TR_gDAT: NovaScreen (NVS) Transporter Assay for guinea pig Dopamine Transporter (DAT) (AID 2283369).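 Also: active compounds lower bound radioligand signal relative to DMSO.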 The procedure, abridged:
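Guinea pig striatal membranes, cell-free radioligand binding with filter-based scintillation counting, read 2 h after dosing. Loss of signal versus DMSO baseline; single-concentration primary (25 uM) then concentration-response up to 50 uM.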

Test [11] deals with human Peroxisome Proliferator-activated Receptor alpha (PPARa), PPARA (gene 5465) (UniProt Q07869). The experiment in a line: NVS_NR_hPPARa: NovaScreen (NVS) Nuclear Receptor Binding Assay for human Peroxisome Proliferator-activated Receptor alpha (PPARa) (AID 2283359).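 Also: activity means loss of TR-FRET signal versus DMSO baseline.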 The procedure, abridged: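 Cell-free binding assay with extracted human protein, read by TR-FRET 1 h after chemical dosing. Loss of signal relative to DMSO baseline indicates binding. Primary screen used duplicate single concentration (25 uM); actives followed up in concentration series.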

In test [12] the target is human Adenosine Transporter (Adot), SLC29A1 (gene 2030) (UniProt Q99808). The experiment in a line: NVS_TR_hAdoT: NovaScreen (NVS) Transporter Assay for human Adenosine Transporter (Adot) (AID 2283368). The procedure, abridged: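 U937-derived membranes, cell-free radioligand binding, filter scintillation 1 h after dosing. 25 uM duplicate screen; hits (e.g. 30% inhibition) run in concentration-response up to 50 uM; loss of signal versus DMSO.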

Test [13] concerns the target guinea pig Sigma Receptor, Non-selective Binding, SIGMAR1 (gene 100135589) (UniProt Q60492). Kind of test: NVS_OR_gSIGMA_NonSelective: NovaScreen (NVS) Nuclear Receptor Binding Assay for guinea pig Sigma Receptor, Non-selective Binding (AID 2283367). The procedure, abridged: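 Guinea pig brain membranes, cell-free radioligand binding; read 1 h after dosing by filter-based scintillation counting. Loss of signal vs DMSO baseline taken as displacement. Primary screen single concentration 25 uM in duplicate; actives retested in concentration series.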

Test [14] deals with Retinoic acid receptor alpha (Homo sapiens) (UniProt P10276). Kind of test: NVS_NR_hRAR_Antagonist: NovaScreen (NVS) Nuclear Receptor Binding Assay for human Retinoic Acid Alpha Receptor Antagonism (RAR) (AID 2283358). The procedure, abridged: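 Cell-free TR-FRET binding assay on extracted receptor protein, run in antagonist mode; signal read 2 hours after chemical dosing. Loss of signal was fitted relative to DMSO baseline. Screened at 25 uM in duplicate, actives followed up in concentration series.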

Sequence of rat Androgen Receptor (AR), Ar (gene 24208) (P15207 whole entry, looked up): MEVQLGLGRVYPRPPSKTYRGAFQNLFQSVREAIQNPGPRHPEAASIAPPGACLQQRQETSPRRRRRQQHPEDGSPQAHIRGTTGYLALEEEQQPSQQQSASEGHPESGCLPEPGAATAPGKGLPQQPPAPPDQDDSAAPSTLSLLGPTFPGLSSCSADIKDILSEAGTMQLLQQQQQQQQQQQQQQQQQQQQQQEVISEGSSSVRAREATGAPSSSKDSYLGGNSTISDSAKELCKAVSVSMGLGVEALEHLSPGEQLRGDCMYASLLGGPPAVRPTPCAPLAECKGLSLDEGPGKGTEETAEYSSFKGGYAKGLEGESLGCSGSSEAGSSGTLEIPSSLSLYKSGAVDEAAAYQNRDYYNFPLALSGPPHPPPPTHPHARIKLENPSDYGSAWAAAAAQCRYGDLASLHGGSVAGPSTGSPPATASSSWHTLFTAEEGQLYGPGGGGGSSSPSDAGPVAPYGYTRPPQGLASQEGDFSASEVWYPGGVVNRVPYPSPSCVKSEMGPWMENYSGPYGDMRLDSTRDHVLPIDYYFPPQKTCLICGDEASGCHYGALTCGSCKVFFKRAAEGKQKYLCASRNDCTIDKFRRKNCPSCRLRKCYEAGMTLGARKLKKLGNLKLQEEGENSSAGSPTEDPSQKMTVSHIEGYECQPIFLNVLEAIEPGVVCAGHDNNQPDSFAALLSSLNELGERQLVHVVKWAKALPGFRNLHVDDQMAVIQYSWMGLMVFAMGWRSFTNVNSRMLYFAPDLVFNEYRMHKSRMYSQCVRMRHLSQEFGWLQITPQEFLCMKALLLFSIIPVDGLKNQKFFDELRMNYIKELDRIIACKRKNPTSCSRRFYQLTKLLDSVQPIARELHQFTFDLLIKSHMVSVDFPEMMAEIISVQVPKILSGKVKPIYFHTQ
Sequence of human Peroxisome Proliferator-activated Receptor alpha (PPARa), PPARA (gene 5465) (Q07869 whole entry, looked up): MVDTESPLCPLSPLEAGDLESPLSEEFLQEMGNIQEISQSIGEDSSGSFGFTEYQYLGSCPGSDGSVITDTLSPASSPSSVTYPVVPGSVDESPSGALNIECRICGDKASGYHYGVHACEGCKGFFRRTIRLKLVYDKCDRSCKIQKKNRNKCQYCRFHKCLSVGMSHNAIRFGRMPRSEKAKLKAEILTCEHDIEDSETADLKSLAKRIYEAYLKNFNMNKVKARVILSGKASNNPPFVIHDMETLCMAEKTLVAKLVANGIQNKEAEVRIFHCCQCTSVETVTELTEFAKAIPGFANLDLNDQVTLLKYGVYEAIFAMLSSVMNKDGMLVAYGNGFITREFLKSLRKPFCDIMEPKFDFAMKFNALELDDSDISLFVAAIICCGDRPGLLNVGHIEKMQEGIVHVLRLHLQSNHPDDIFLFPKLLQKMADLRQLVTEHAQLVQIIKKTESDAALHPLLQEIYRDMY
Sequence of Estrogen receptor (Homo sapiens) + Estrogen receptor beta (Homo sapiens) (P03372 whole entry, looked up, the tested form may be a part): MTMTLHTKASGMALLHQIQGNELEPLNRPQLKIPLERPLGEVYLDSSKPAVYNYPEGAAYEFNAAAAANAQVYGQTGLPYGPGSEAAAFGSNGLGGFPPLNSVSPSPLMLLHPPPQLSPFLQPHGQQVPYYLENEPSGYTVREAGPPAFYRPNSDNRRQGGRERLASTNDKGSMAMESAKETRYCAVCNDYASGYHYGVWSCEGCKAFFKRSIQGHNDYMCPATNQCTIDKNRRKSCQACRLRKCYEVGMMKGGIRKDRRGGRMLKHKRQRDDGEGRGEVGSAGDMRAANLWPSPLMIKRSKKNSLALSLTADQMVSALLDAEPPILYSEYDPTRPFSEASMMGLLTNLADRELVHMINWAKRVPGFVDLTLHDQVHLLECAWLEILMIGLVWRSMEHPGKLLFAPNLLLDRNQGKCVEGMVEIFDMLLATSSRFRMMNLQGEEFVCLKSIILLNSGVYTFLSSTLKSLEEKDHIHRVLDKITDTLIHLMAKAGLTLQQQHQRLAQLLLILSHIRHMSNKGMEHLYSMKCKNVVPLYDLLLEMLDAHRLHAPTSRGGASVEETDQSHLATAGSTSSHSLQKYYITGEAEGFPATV
Sequence of Estrogen receptor (Homo sapiens) + Estrogen receptor beta (Homo sapiens) (Q92731 whole entry, looked up, the tested form may be a part): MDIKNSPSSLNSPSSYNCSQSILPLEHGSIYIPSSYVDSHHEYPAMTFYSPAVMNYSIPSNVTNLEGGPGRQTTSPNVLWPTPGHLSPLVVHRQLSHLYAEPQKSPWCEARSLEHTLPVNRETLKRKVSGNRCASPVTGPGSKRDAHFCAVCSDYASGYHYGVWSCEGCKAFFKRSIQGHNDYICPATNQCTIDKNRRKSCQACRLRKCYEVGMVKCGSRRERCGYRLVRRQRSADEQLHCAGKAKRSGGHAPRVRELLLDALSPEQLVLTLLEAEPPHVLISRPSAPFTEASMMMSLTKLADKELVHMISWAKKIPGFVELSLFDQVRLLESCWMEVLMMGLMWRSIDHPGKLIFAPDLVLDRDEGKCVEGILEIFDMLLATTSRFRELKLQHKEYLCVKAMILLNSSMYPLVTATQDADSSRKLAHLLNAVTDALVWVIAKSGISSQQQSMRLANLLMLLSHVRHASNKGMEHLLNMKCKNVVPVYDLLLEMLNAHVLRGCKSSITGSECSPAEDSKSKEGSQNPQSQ
Sequence of mouse Estrogen Receptor alpha (Era), Esr1 (gene 13982) (P19785 whole entry, looked up): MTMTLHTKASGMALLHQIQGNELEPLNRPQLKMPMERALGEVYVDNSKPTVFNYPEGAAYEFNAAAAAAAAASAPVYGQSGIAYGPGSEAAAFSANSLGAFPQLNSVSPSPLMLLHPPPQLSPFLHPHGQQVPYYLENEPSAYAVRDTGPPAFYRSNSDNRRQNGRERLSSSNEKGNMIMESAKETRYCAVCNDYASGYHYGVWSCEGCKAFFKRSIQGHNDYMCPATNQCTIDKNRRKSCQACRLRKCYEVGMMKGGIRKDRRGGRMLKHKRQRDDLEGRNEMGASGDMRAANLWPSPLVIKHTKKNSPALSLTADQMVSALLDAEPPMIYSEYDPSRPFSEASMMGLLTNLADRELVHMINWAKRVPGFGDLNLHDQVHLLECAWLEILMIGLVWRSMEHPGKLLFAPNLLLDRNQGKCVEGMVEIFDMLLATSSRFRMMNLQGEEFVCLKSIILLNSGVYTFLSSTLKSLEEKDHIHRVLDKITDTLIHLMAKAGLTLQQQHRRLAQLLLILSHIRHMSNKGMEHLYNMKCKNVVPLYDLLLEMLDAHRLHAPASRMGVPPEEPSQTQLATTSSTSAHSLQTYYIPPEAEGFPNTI
Sequence of Nuclear receptor subfamily 1 group I member 2 (Homo sapiens) (O75469 whole entry, looked up): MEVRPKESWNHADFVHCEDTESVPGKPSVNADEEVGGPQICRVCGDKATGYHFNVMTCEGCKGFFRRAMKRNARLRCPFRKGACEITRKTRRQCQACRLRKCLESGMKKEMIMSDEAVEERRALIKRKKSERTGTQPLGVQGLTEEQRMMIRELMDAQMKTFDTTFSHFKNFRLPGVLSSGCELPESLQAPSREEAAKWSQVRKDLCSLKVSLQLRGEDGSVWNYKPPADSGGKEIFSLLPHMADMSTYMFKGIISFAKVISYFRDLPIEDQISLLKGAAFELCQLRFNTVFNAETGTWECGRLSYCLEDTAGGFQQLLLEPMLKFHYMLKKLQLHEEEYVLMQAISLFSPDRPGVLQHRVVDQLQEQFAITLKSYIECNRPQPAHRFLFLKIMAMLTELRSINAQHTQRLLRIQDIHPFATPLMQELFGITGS
Sequence of Estrogen receptor beta (Homo sapiens) (Q92731 whole entry, looked up, the tested form may be a part): as the sequence (Q92731 whole entry, looked up, the tested form may be a part) above
Sequence of Agonist Androgen Response Element (ARE), AR (gene 367) (P10275 whole entry, looked up): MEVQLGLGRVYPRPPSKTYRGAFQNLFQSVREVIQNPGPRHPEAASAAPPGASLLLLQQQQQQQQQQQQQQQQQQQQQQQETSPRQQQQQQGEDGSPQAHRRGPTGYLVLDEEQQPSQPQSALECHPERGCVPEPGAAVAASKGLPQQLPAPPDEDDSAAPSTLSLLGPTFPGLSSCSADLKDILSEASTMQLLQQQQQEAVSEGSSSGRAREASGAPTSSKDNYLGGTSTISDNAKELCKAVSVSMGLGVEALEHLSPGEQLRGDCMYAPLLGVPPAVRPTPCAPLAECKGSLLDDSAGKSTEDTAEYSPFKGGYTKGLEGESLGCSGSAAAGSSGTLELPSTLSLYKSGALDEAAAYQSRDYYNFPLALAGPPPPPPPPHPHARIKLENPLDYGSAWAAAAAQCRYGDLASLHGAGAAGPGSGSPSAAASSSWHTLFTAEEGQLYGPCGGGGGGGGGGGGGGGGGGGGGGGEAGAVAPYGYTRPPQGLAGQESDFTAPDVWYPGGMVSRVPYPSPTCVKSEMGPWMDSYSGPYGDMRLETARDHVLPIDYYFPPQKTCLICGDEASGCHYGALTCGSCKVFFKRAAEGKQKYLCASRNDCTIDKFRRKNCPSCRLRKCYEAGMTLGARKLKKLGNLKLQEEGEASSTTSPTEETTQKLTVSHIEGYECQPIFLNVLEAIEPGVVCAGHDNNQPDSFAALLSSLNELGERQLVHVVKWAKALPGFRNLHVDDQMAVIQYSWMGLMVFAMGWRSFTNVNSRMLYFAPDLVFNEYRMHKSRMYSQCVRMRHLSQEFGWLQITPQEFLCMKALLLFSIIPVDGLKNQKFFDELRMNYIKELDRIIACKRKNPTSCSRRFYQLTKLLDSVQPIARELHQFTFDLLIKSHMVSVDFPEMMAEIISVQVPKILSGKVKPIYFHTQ

On to `CCCCOC(=O)C(C)Oc1ccc(Oc2ccc(C(F)(F)F)cn2)cc1` (stereo not given), for which the result in test [1], in test [2] and in test [3] was inactive.

On to `CC(=O)S[C@@H]1CC2=CC(=O)CC[C@]2(C)[C@H]2CC[C@@]3(C)[C@@H](CC[C@@]34CCC(=O)O4)[C@H]12`, for which the outcome in [1], in test [2], in [4], in [5], in test [6] and in test [7] was inactive. Moreover, the outcome in test [3] was inactive. The AC50 in [5] was 25 µM (active); in test [7] it was 6.63 µM (active).

`c1ccc2[nH]c(-c3cscn3)nc2c1`: the outcome in test [1], in [2], in test [8] and in [3] was inactive.

`CCCCOC(=O)[C@@H](C)Oc1ccc(Oc2ccc(C(F)(F)F)cn2)cc1`: the result in test [1], in [2] and in [3] was inactive.

Turning to `CCCN(CCC)C(=O)SCC`, the outcome (in [1]; in test [2]; in the test with PGR (gene 5241); in test [4]; in [9]; in test [6]) was inactive. The outcome in test [8] and in [3] was inactive.

With `CCN(CC)C(=O)c1cccc(C)c1`, the result in [1], in [2], in test [6] and in [3] was inactive.

Consider `CCN(Cc1c(F)cccc1Cl)c1c([N+](=O)[O-])cc(C(F)(F)F)cc1[N+](=O)[O-]`, for which, in test [1], the AC50 is 10.3 µM (active). Also, the molecule was classed as inactive in [2], in test [10] and in test [3].

With `CN(C)C(=O)Nc1ccc(Cl)c(Cl)c1`, the result in test [11] was inactive.

With `CCC(O)=C1C(=O)CC(C(=O)O)CC1=O` (stereo not given), in [12], the outcome was inactive.

For the molecule `CCCCCCC(C)OC(=O)COc1nc(F)c(Cl)c(N)c1Cl` (stereo not given), in test [2], the outcome was inactive. Besides, in test [3], the AC50 is 72.8 µM (active).

Regarding `COC(=O)c1ccc(I)cc1S(=O)(=O)NC(=O)Nc1nc(C)nc(OC)n1`, the molecule was classed as inactive in [2] and in [3].

With `S=C([S-])NCCNC(=S)[S-].[Mn+2]`, the outcome in test [2], in test [13] and in test [3] was inactive.

Regarding `CCOC(=O)[C@H](C)Oc1ccc(Oc2nc3ccc(Cl)cc3o2)cc1`, in [6], the molecule was called inactive.

As for `CCC(C)OC(=O)N1CCCCC1CCO` (stereo not given), the outcome in test [2], in test [6] and in test [3] was inactive. Further, the half-maximal activity concentration (AC50) in [13] is 31.1 µM (active).

As for `CC1(C)C(C=C(Cl)Cl)C1C(=O)OCc1cccc(Oc2ccccc2)c1` (stereo not given), the molecule was classed as inactive (with PGR (gene 5241); in test [9]; in test [8]).

For `COC(=O)c1ccc(CNS(C)(=O)=O)cc1S(=O)(=O)NC(=O)Nc1nc(OC)cc(OC)n1`, in [14], the call was inactive.

Take `CCCCC(CC)COC(=O)c1ccccc1C(=O)O` (stereo not given): the molecule was classed as inactive in test [2], in test [4] and in test [3].

For the molecule `OB(O)O`, the result in test [12] was inactive.

For the molecule `N[C@@H](Cc1cc(I)c(Oc2ccc(O)c(I)c2)c(I)c1)C(=O)O`, the AC50 in test [11] was 27.3 µM (active) and 20 µM (active); in test [6] it was 32.3 µM (active); in test [7], 1.65 µM (active) and 20 µM (active) and 4.66 µM (active). In addition, the molecule was classed as inactive in test [11], in test [5], in test [6] and in test [7].

Regarding `CCOC(=O)NCCOc1ccc(Oc2ccccc2)cc1`, the AC50 in [10] is 8.75 µM (active).

A word on the AC50: it is the concentration giving half of the maximal activity seen.
